A selection: hits, their analogues and other compounds. The true share with any hit is near 2.5%.
Cruzain noTriton: qHTS Assay for Promiscuous and Specific Inhibitors of Cruzain (without detergent). Cruzipain (Trypanosoma cruzi), P25779. hit rate 2.3% among 200,000. Potency, µM, most hits filed as inhibitors. purified cruzain, Z-FR-AMC fluorescence, no detergent; note: nearly all actives have a fitted effect of over 40% in size
Target sequence (P25779 123-467 limits assumed): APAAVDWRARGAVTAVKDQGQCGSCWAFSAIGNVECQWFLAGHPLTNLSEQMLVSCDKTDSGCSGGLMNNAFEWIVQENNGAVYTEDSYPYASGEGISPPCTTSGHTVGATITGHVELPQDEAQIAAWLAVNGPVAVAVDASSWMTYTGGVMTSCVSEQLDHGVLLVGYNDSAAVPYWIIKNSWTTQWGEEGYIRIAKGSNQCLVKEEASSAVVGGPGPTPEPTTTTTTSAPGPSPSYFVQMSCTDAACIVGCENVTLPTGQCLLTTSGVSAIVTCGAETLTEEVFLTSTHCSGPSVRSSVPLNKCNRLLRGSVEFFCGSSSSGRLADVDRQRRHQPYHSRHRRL
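Detergent-free condition (0.00005% Triton X-100) in acetate buffer pH 5.5 with DTT. 1.5 nM enzyme and compound were pre-mixed 15 min, then 2 uM Z-FR-AMC substrate added; reaction progress from fluorescence change between first and third reads (60 s).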
Cruzain inh Det: qHTS Assay for Promiscuous and Specific Inhibitors of Cruzain (with detergent); Potency, µM, hits mostly inhibitors; hit rate 0.43% among 200,000; purified cruzain, Z-FR-AMC fluorescence, 0.01% Triton; note: nearly all actives have a fitted effect of over 40% in size
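In this qHTS format, compounds are incubated with 1.5 nM cruzain for 15 min at room temperature before 2 uM Z-FR-AMC is added. Release of AMC is followed at 360/450 nm, and progress is taken as the 60 s fluorescence difference.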
Each line names hits and unclear results; the compound was inactive in the other large screens. Calls come from the whole dose curve; as a rule, active = well fitted curve in the direction sought with a large enough effect; inconclusive = small, poorly fitted or top-dose-only effect, or another doubt; inactive = no such curve, though single readings can be large; an effect the other way counts as inactive or inconclusive.

COCCCn1c(=N)c(C(=O)NCc2ccco2)cc2c(=O)n3cccc(C)c3nc21	none
O=C1C(NS(=O)(=O)c2cccs2)=C(N2CCN(c3cccc(Cl)c3)CC2)C(=O)c2ccccc21	Cruzain noTriton 12.6µM
COc1nc(Oc2ccc(C(=O)O)cc2)nc(Oc2ccc(C(=O)O)cc2)n1	none
CCOC(=O)c1c(NC(=O)Cn2cnc3scc(-c4ccc(C)cc4)c3c2=O)sc(C)c1C	Cruzain noTriton 4µM
COc1ccc(NC(=O)C(c2ccccc2)N(C)C(=O)/C=C\c2ccc3c(c2)OCO3)cc1 (stereo unspecified)	none
Cc1cccc(NC(=O)CSc2nc(-c3ccccc3)cn2-c2ccccc2)c1C	Cruzain noTriton inconclusive
Cc1ccc2c(CC(=O)Nc3ccc(S(=O)(=O)N4CCCCC4)cc3)coc2c1	Cruzain noTriton 25.1µM
O=C(CNC(=O)/C(=C\c1ccccc1)NC(=O)c1ccc(Br)cc1)OCc1ccccc1	none
O=c1c2ccccc2nc(SCc2ccc([N+](=O)[O-])cc2)n1-c1ccccc1	Cruzain noTriton inconclusive
O=C(N/N=C\c1ccc(CN(Cc2ccc(Cl)cc2)S(=O)(=O)c2ccccc2)o1)C(=O)Nc1ccc(F)cc1	Cruzain noTriton 7.9µM
Cc1cc(C)c2c(c1)NC(c1cc3c(cc1Br)OCO3)C1CC=CC21 (stereo unspecified)	Cruzain noTriton 20µM
Cc1ccc(NC(=O)N2CCC3(CC2)Oc2ccccc2C(=O)N3Cc2ccc(F)cc2)cc1	Cruzain noTriton inconclusive
Cc1ccc(CSc2oc(-c3ccco3)nc2S(=O)(=O)c2ccc(C)cc2)cc1	none
Cc1ccc2oc(C(=O)N(Cc3cccc(F)c3)C3CCS(=O)(=O)C3)c(C)c2c1 (stereo unspecified)	none
CC(C)c1ccc(OCC(=O)N(Cc2cccs2)C2CCS(=O)(=O)C2)cc1 (stereo unspecified)	Cruzain noTriton inconclusive
C=CCn1c(SCc2nc3sc4c(c3c(=O)[nH]2)CCCC4)nc2ccccc2c1=O	Cruzain noTriton 12.6µM
O=C(NC(=S)Nn1cnc2c(cnn2-c2ccccc2)c1=O)c1ccc(Cl)cc1	none
COC(=O)c1c(NC(=O)CSc2nnnn2-c2ccccc2)sc2c1CCC(C(C)(C)C)C2 (stereo unspecified)	Cruzain noTriton 6.3µM
Brc1ccc(CN2CCc3nc(Nc4ccccc4)ncc3C2)s1	Cruzain noTriton inconclusive
NCC[C@H](N)C(=O)O	none
CCOC(=O)c1ccccc1NC(=O)CSc1nc(=O)[nH]c2c1CCC2	none
O=C(Nc1ccc2ccccc2c1)c1cn(-c2ccccc2)nc1-c1cccs1	Cruzain noTriton 20µM
O=C(O)CCC(O)=C1S(=O)(=O)OCCOS1(=O)=O	none
Cc1ccc(C(=O)ON=C2CCN(c3ccc([N+](=O)[O-])cc3)CC2)cc1	Cruzain noTriton 32µM
CCc1ccc(N2C(=O)CSC23C(=O)N(Cc2ccc(C)cc2)c2ccccc23)cc1 (stereo unspecified)	none
CSc1nc(C)cc(Nc2ccc(O)c(CN3CCCCC3)c2)n1	none
NS(=O)(=O)O	none
CCCC(CCC)C(=O)Nc1cccc(-c2nc3cccnc3s2)c1	none
COc1ccc(OC)c(NC(=O)c2cn(CC(C)C)c(=O)c3cc(OC)c(OC)cc23)c1	Cruzain noTriton inconclusive
Cc1ccc2sc(NNC(=O)c3cc(-c4cccs4)nc4ccccc34)nc2c1C	Cruzain noTriton 10µM
Cn1cc(-c2cc3n(n2)CCC(=O)N3CCCC(=O)NCc2ccccc2Cl)c2ccccc21	Cruzain noTriton inconclusive
COc1ccc(OC)c(NC(=S)N(CCc2c(C)[nH]c3ccccc23)Cc2cccs2)c1	Cruzain noTriton inconclusive
CC(C)c1ccc(-c2c(C#N)c(N)nc(SCC(=O)N3CCCCCC3)c2C#N)cc1	none
Cc1ccc(N2CCN(C(=S)c3ccc(N(C)C)cc3)CC2)cc1	Cruzain noTriton 20µM
COc1ccccc1NS(=O)(=O)c1cc(NC(=O)Nc2ccccc2)ccc1N1CCCCC1	Cruzain noTriton 3.16µM
CC1=Nc2cc(C(=O)NC3CCCC3)ccc2Sc2ccc(Cl)cc21	Cruzain noTriton inconclusive
CC(C)CNC(=O)COC(=O)c1ccc([N+](=O)[O-])cc1Cl	none
CCc1ccccc1OCC(=O)Nc1ccc(S(=O)(=O)Nc2nc(C)cc(C)n2)cc1	Cruzain noTriton inconclusive
CN(C)c1ccc(C2(c3ccc(N(C)C)cc3)OC(=O)c3cc(N(C)C)ccc32)cc1	Cruzain noTriton 25.1µM
COc1cccc(NC(=S)NCCC(c2ccccc2)c2ccccc2)c1	none
O=C(CN1C(=O)CSc2ccc(S(=O)(=O)N3CCCC3)cc21)NCc1ccc(Cl)cc1	none
CCOC(=O)c1c(C)n(S(=O)(=O)c2ccc(C)cc2)c2ccc(NS(=O)(=O)c3ccc(C)cc3)cc12	Cruzain noTriton 4µM
Nc1cc(Cl)c([N+](=O)[O-])cc1O	none
Cc1ccc(C)c(N2CCN(Cc3csc(C)c3)CC2)c1	none
COCCCNC(=O)c1[nH]c2cc(OC)ccc2c1Sc1ccc(C)cc1	none
C=CCNc1sc(C(=O)c2ccccc2)c(N)c1C#N	none
O=C(COC(=O)c1cccc(N2C(=O)c3ccccc3C2=O)c1)Nc1ccccc1	none
CCCc1nc(NC(C)=O)c(C#N)c(-c2ccco2)c1CC	none
O=C(Cc1ccc(Br)cc1)NC1CCCCC1	none
CCOC(=O)c1c(NC(=S)Nc2ccccc2)sc2c1CC(C)(C)SC2	Cruzain noTriton 12.6µM
O=C(CSc1nnc2c3ccccc3c3ccccc3c2n1)Nc1ccccc1F	Cruzain noTriton 7.9µM
CCn1c(=N)c(C(=O)NCc2ccccc2)cc2c(=O)n3cccc(C)c3nc21	none
O=S(=O)(NCCc1cn2ccccc2n1)c1ccc(F)c(C(F)(F)F)c1	Cruzain inh Det 25µM
O=C(NC1CCCCC1)c1cc(-c2ccco2)on1	none
CCn1c(=N)c(C(=O)NC)cc2c(=O)n3cccc(C)c3nc21	Cruzain noTriton inconclusive, Cruzain inh Det 14.1µM
O=C(Cn1ncc2ccsc2c1=O)N1CCN(c2ccc(F)cc2)CC1	none
COc1cc2c(cc1OC)C(/C=C/c1ccc(OC)c(OC)c1OC)=NCC2	none
O=c1c2ccccc2nc(SCc2nc(-c3ccccc3)no2)n1-c1ccc(F)cc1	Cruzain noTriton 25µM
Cc1ccc(NC(=O)Cn2nnc(C(=O)NCc3cccs3)c2N)cc1Cl	Cruzain noTriton 25µM
Cn1c(SCC(=O)c2cc3ccccc3o2)nnc1-c1ccccc1	none
CN(C)c1ccc(C(CNC(=O)c2ccccc2Br)c2c[nH]c3ccccc23)cc1 (stereo unspecified)	Cruzain noTriton 25.1µM
CC(=O)C1=C(C)NC(SCC(=O)c2ccc(C)cc2)=C(C#N)C1c1ccco1 (stereo unspecified)	none
Cc1nc(N2CCN(Cc3nc4ccccc4[nH]3)CC2)c2oc3ccccc3c2n1	Cruzain noTriton inconclusive
COc1ccccc1N1CCN(C(=O)c2ccc(Nc3nc4ccccc4n4nnnc34)cc2)CC1	none
Cc1ccc2oc(-c3ccccc3C(=O)O)cc(=O)c2c1	none
N#CC1=C2SCN(Cc3ccco3)CN2C(=O)CC1c1c(F)cccc1Cl (stereo unspecified)	Cruzain noTriton 20µM, Cruzain inh Det inconclusive
NS(=O)(=O)c1ccc(CCNc2nc3c(-c4cccc(F)c4)nnn3c3ccc(Cl)cc23)cc1	none
CCOC(=O)c1c(S(=O)(=O)N2CCC(C(=O)Nc3ccccc3OC)CC2)c(C)n(CC)c1C	Cruzain noTriton inconclusive
COc1ccc(NC(=O)c2cc3c(=O)n(C)c4cc(Cl)ccc4c3s2)cc1Cl	none
